HIF-2a block = HIF-2a inhibition | 786-0 RCC cells HIF-2a reporter, luciferase luminescence, overnight | inhibition, % at 18.8 µM | hit rate 0.72% among 360,000;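 active = inhibition of the luminescence signal of 40% or more relative to plate controls, in a single-dose primary screen at 18.75 µM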
ABHD5-PLIN5 inh = ABHD5-PLIN5 protein interaction inhibition | Q00G26+Q8WTS1 | Split G. princeps luciferase complementation, luminescence, 4 h | inhibition, % at 4 µM | hit rate 0.78% among 360,000 | AID 602281;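 active = inhibition above the mean inhibition across every tested compound plus 3 SD, cut at about 22% in these data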;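 also: 0% = DMSO only wells and the 100% control is not disclosed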
Mdm2 MdmX PPI = human Mdm2/MdmX binding inhibition | O15151+Q00987 | SaOS-2 split-luciferase Mdm2/MdmX complementation, luminescence | inhibition, % at 8 µM | hit rate 3% among 330,000 | AID 485346;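 active = inhibition of at least 50% at 8 µM in the primary screen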
Target sequence (O15151 whole entry, looked up): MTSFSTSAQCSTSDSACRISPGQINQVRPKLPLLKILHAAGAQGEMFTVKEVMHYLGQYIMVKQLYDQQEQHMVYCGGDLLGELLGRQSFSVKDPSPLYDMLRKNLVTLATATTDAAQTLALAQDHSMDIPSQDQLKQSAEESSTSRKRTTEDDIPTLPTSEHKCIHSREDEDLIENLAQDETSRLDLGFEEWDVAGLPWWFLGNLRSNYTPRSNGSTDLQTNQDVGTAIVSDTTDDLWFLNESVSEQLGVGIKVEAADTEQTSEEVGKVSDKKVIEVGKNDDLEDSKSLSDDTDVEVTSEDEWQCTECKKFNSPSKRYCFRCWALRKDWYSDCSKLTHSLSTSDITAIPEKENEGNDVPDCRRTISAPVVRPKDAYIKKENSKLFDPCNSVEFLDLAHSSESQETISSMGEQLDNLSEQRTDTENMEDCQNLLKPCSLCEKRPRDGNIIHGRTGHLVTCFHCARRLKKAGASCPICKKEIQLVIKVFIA
Target sequence (Q00987 whole entry, looked up): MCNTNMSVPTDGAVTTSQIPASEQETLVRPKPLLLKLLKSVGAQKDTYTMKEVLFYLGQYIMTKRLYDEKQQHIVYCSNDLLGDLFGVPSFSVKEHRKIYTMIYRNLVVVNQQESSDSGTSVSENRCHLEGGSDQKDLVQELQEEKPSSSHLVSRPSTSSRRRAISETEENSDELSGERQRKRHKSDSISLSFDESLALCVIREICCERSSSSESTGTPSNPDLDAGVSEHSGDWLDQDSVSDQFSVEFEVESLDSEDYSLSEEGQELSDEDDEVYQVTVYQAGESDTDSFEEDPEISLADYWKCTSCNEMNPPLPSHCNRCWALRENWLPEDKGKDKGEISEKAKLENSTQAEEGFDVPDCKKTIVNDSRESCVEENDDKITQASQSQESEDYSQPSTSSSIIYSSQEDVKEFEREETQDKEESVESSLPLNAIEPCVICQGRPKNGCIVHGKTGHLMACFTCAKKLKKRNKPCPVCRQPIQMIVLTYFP
Peg3 prom inh-1 = reduces Peg3 promoter-driven luciferase expression in HeLa; HeLa PEG-Prom luciferase reporter, luminescence, overnight; inhibition, % at 20 µM; hit rate 1.7% among 360,000; AID 588405;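 active = inhibition of at least 50% at 20 µM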
KKLEB tox = counter-screen for CF NF-kB inhibitors: cytotoxicity; activity change (cytotoxicity), % at 5 µM; KKLEB CF airway cells viability, ATPlite luminescence, overnight; active compounds read low; cells stimulated with P. aeruginosa culture filtrate; hit rate 0.36% among 360,000;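 active = corrected activity change at or below -50% at 5 µM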
CF NFkB inh = inhibitors of cystic fibrosis induced NF-kB. inhibition, % at 5 µM. AID 588850. hit rate 0.86% among 360,000. KKLEB NF-kB-GFP reporter, PAF-induced, GFP fluorescence overnight;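 active = at least 50% inhibition at 5 µM, scaled per plate between neutral and stimulator controls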;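 also: PAF is a Pseudomonas aeruginosa culture filtrate used as stimulus; plate controls were PAF-stimulated DMSO wells for no effect and unstimulated DMSO wells for full effect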
Mdm2-MdmX conf = confirmation of human Mdm2/MdmX interaction inhibitors | shares compounds with Mdm2 MdmX PPI | Mdm2-MdmX binding, luminescent assay | inhibition, % at 8 µM | hit rate 55% among 10,000
FLuc counter = inhibits full-length luciferase, flagging false Mdm2/MdmX hits. shares compounds with Mdm2 MdmX PPI. SaOS-2 full-length luciferase counterscreen, luminescence. inhibition, % at 8 µM. hit rate 77% among 6,200. AID 504607;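 active = mean inhibition at 8 µM reaching about 37%, which flags the compound as non-specific, limit read from the data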;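 also: p53-null SaOS-2 cells with luciferase driven by a doxycycline-inducible promoter; compound on cells about two nights before reading with doxycycline added after day one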
Peg3 prom inh-2 = confirmation of Peg3 promoter inhibitors; shares compounds with Peg3 prom inh-1; HeLa PEG-Prom luciferase reporter, luminescence, overnight; inhibition, % at 20 µM; hit rate 84% among 1,300;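 active = at 20 µM dose, 40% or more inhibition averaged across four replicates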
CF NFkB inh conf = CF NF-kB inhibition confirmation, single concentration; shares compounds with CF NFkB inh; hit rate 64% among 1,300; KKLEB CF airway cells, PAF-induced NF-kB-GFP fluorescence, overnight; inhibition, % at 5 µM;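 also: stimulus PAF is a Pseudomonas aeruginosa filtrate and not platelet activating factor; plate controls were DMSO wells with stimulus for no effect and unstimulated DMSO wells for full effect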
* hit, by the source's call; . = no result given. Shown are actives, neighbours in structure and some others; about 4.6% of the full set was active somewhere. Rule as the data show it, unless noted: active = inhibition above about 40%; inactive = the rest.

SMILES | HIF-2a block | ABHD5-PLIN5 inh | Mdm2 MdmX PPI | Peg3 prom inh-1 | KKLEB tox | CF NFkB inh | Mdm2-MdmX conf | FLuc counter | CF NFkB inh conf | others
CN(C)CCCN(C(=O)c1ccc(Cl)s1)c1nc2cc3c(cc2s1)OCO3 | -37 | 10 | 23 | -28 | 4 | 3 | . | . | .
Cc1ccc(S(=O)(=O)N(CC(=O)c2ccc(Cl)cc2)C(=O)N2CCN(C)CC2)cc1 | -6 | -10 | 11 | -10 | 10 | -15 | . | . | .
CCN1CCN(c2ccc(S(=O)(=O)N3CCOCC3)cc2NC(=O)/C=C/c2ccc([N+](=O)[O-])cc2)CC1 | -13 | 10 | 100* | 70* | -1 | -29 | 48* | 64* | . | Peg3 prom inh-2=75*
N/C(=N\OC(=O)c1ccc(Br)cc1)c1ccccc1 | -262 | 4 | -115 | -250 | -8 | -6 | . | . | .
Cc1cccc(Nc2ncnc3ccc(Br)cc23)c1 | 28 | 6 | 76* | 2 | -10 | 58* | 59* | 26 | 72*
O=Nc1c(-c2c(O)[nH]c3cc(Br)ccc23)[nH]c2ccccc12 | -17 | 3 | 99* | 101* | -8 | 107* | 31 | . | . | Peg3 prom inh-2=98*
COc1cc2[nH]c(=O)n(CCC(=O)N3CCc4ccccc4C3)c(=O)c2cc1OC | 9 | 3 | -13 | -8 | -2 | 4 | . | . | .
OCCN1CCN(CC(O)COc2ccc(Cl)cc2)CC1 (stereo not drawn) | 14 | 5 | 7 | 13 | 0 | 4 | . | . | .
O=C(Nc1ccccc1)c1nn(-c2ccccc2)c(=O)cc1C(F)(F)F | 21 | 7 | 16 | 43 | -1 | 3 | . | . | .
Cc1ccc(-c2csc3ncnc(NCCN4CCOCC4)c23)cc1 | 31 | 1 | 54* | 27 | -23 | 58* | 32 | . | 47*
O=C(N[C@@H]1CCC(=O)N(CC[C@H](Sc2ccccc2)c2ccccc2)CC1)OCc1ccccc1 | 27 | 6 | 17 | -2 | -26 | 15 | . | . | .
Clc1cccc(Nc2ncnc3ccc(Br)cc23)c1 | 23 | -1 | 74* | 10 | -41 | 69* | 43* | 36 | 58*
CC1Cc2ccccc2N1c1ncnc2nc[nH]c12 (stereo not drawn) | -87 | 1 | 53* | -53 | 1 | 65* | 49* | 75* | 87*
O=C1NC[C@H](CCCCN2CCN(CCc3ccccc3)C(=O)C2=O)N(CCC2CCCCC2)C1=O | 12 | 5 | . | . | . | . | . | . | .
CC(=O)Nc1cccc(-c2ccnc3c2CC(C)(C(=O)NCc2ccc(N(C)C)cc2)O3)c1 (stereo not drawn) | -8 | 0 | . | 3 | -7 | -15 | . | . | .
COc1cc(NC(=O)c2cc3ccccc3cc2OC)ccc1NC(=O)c1cccs1 | -19 | 6 | 58* | 47 | 17 | 59* | 57* | 90* | 102*
CCOc1ccc(OCC)c(NC(=O)c2nnn(CC(=O)Nc3cc(C)cc(C)c3)c2N)c1 | -1 | 0 | 58* | 26 | -33 | 50* | 8 | . | 37
Cc1cc(C(=O)CN2C(=O)c3ccccc3S2(=O)=O)c(C)n1-c1ccccc1 | 86* | 1 | 57* | 93* | -9 | 8 | 32 | . | . | Peg3 prom inh-2=93*
Cc1ccc2nc(SCC(=O)Nc3cc(C(F)(F)F)ccc3N3CCOCC3)[nH]c2c1 | 21 | -7 | 84* | 15 | -8 | 50* | 65* | 91* | 78*
C[C@H]1COc2cccc(N(C)CCO)c2S(=O)(=O)N1 | 9 | 3 | . | . | . | . | . | . | .
COc1cc(C(=O)NCCc2c[nH]c3ccccc23)ccc1OCc1c(C)noc1C | 13 | -4 | 32 | 63* | 5 | -6 | . | . | . | Peg3 prom inh-2=18
CCN1CCN(Cc2ccc(NC(=O)c3ccc(C)c(NC(=O)c4ccno4)c3)cc2C(F)(F)F)CC1 | 12 | -2 | 63* | 18 | -4 | 56* | 43* | 57* | 69*
O=C(/C=C/c1ccccc1)c1c[nH]c2ccccc12 | -233 | 1 | -194 | -362 | -42 | 5 | . | . | .
O=C1NC[C@@H](CCCCN2C[C@H](Cc3ccccc3)N(CCC3CCCCC3)C(=O)C2=O)N(CC2CCCCC2)C1=O | 6 | 5 | . | . | . | . | . | . | .
Cc1ccc(NC(=O)CSCC(=O)N(C)CC(=O)Nc2ccccc2C(F)(F)F)cc1 | 7 | 3 | 18 | 8 | -8 | 19 | . | . | .
SMILES | HIF-2a block | ABHD5-PLIN5 inh | Mdm2 MdmX PPI | Peg3 prom inh-1 | KKLEB tox | CF NFkB inh | Mdm2-MdmX conf | FLuc counter | CF NFkB inh conf | others
NC(c1csc(Nc2ccccn2)n1)c1ccccc1Cl (stereo not drawn) | -2 | -11 | . | -3 | -15 | 12 | . | . | .
Cc1ccccc1/C=C1\C(=O)Nc2ccc(F)cc21 | -4 | 4 | 16 | 28 | 5 | 6 | . | . | .
COc1cc(/C=C2\SC(=O)N(CCNC(=O)c3sc4cc(F)ccc4c3Cl)C2=O)cc(OC)c1OC | 17 | 14 | 54* | 7 | -42 | 55* | -10 | . | 67*
COc1ccc(N(Cc2cc3cc(OC)ccc3[nH]c2=O)S(=O)(=O)c2ccc(NC(C)=O)cc2)cc1 | 11 | 6 | 77* | 62* | -101* | 80* | 71* | 65* | . | Peg3 prom inh-2=61*
O=C(Nc1ncccc1O)c1ccc2c(c1)OCCO2 | -211 | 12 | 6 | -146 | 6 | -15 | . | . | .
CC1(C)Cc2c(ccc3ccccc23)C(=O)N1 | -59 | -4 | 52* | -74 | -6 | 69* | 54* | 55* | 78*
CCOc1ccc(-n2cc(-c3ccccc3)c3c(N4CCOCC4)ncnc32)cc1 | 18 | -6 | 74* | 51* | -20 | 91* | 65* | 83* | 95* | Peg3 prom inh-2=60*
O=C(CSc1nc(Nc2ccccc2)nc(N2CCOCC2)n1)Nc1ccc(Br)cc1F | 13 | -1 | 49 | 14 | -46 | 39 | . | . | .
Cc1cccc(NC(=O)c2nc[nH]c2C(=O)NCCCCNC(=O)c2[nH]cnc2C(=O)Nc2cccc(C)c2)c1 | 7 | -5 | 75* | 78* | -39 | 56* | 4 | . | 33 | Peg3 prom inh-2=37
CC[C@H](CO)Nc1nc(Nc2cccc(Cl)c2)c2ncn(C(C)C)c2n1 | -5 | -7 | 90* | 94* | -20 | 68* | 71* | 40* | 92*

Compound activity as filed in PubChem.
